# Measured values as given in ChEMBL document CHEMBL1961873, “Compounds: GSK PKIS; Assays: Nanosyn kinase panel” (2012).
# Columns and labels:
# [1] = molecular target: T1, Inhibitor of nuclear factor kappa-B kinase subunit epsilon (Homo sapiens) (UniProt Q14164); conditions: at 1 µM;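 note: reported values are averaged percent inhibition figures against human IKKε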
# T1 sequence (whole entry): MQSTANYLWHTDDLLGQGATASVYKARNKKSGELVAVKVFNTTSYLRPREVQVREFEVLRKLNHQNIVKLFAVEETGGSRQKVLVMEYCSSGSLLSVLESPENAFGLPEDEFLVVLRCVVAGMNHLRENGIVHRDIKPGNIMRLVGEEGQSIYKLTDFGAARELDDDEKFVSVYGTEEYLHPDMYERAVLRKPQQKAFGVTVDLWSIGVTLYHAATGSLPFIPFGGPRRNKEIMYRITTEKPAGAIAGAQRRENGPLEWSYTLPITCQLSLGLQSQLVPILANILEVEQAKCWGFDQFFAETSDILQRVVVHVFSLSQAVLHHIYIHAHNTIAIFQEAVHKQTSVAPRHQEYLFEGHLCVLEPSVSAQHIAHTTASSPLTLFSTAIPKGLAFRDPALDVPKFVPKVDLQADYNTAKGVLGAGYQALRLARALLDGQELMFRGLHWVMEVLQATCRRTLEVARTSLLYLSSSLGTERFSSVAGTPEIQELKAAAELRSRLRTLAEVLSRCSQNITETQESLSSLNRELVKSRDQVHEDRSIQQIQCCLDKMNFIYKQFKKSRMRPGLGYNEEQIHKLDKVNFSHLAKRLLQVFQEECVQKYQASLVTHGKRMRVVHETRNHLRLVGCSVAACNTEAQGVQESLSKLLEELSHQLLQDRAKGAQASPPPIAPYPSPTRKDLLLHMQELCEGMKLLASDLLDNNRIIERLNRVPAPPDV
# [2] = molecular target: T2, Serine/threonine-protein kinase Nek1 (Homo sapiens) (UniProt Q96PY6); conditions: at 0.1 µM
# T2 sequence (whole entry): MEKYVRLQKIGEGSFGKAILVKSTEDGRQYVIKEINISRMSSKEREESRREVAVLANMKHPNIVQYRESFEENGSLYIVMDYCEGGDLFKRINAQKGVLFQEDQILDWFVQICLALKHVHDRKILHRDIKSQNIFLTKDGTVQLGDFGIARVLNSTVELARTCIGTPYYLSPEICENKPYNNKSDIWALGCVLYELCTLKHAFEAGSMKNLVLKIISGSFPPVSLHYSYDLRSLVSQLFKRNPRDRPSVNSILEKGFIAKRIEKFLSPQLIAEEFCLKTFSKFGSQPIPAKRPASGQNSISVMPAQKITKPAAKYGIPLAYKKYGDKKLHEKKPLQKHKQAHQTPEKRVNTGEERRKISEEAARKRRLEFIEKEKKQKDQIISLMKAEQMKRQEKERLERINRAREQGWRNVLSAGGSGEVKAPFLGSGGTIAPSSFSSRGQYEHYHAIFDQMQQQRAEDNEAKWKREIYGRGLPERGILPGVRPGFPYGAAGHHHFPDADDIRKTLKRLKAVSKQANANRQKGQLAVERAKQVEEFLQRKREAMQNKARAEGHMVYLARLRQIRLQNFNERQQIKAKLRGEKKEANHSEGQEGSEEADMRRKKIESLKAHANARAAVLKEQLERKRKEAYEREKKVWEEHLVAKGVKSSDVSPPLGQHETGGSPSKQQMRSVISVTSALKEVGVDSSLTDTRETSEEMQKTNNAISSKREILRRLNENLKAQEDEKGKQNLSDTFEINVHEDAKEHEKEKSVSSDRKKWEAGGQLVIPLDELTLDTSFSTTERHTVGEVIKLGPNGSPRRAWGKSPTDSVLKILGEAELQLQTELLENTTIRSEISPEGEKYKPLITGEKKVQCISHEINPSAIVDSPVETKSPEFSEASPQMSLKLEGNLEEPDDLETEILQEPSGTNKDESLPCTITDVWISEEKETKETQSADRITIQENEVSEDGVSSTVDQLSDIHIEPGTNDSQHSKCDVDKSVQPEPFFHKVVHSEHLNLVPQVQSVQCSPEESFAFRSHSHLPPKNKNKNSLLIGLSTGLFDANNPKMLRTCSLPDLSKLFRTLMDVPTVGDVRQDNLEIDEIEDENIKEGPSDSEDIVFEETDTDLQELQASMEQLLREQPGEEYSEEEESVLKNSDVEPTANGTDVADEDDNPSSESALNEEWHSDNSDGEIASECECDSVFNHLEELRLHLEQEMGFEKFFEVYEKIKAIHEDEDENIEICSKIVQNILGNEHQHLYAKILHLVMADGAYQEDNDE
# [3] = molecular target: T2, Serine/threonine-protein kinase Nek1 (Homo sapiens); conditions: at 1 µM
# [4] = molecular target: T3, Serine/threonine-protein kinase Nek2 (Homo sapiens) (UniProt P51955); conditions: at 0.1 µM
# T3 sequence (whole entry): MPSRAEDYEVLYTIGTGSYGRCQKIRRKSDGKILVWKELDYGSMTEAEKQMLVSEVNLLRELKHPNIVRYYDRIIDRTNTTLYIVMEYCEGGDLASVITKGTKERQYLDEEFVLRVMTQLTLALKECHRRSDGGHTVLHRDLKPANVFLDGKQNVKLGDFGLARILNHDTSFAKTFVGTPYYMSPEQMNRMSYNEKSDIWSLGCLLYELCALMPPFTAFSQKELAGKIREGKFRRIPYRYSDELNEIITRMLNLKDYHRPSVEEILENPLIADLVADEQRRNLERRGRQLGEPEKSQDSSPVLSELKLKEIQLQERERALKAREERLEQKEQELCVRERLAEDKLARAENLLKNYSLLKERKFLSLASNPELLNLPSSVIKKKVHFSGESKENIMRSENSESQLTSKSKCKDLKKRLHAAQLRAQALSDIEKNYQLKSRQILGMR
# [5] = molecular target: T3, Serine/threonine-protein kinase Nek2 (Homo sapiens); conditions: at 1 µM
# [6] = molecular target: Serine/threonine-protein kinase Nek6 (Homo sapiens) (UniProt Q9HC98); conditions: at 0.1 µM
# [7] = molecular target: Serine/threonine-protein kinase Nek6 (Homo sapiens) (UniProt Q9HC98); conditions: at 1 µM
# [8] = molecular target: Serine/threonine-protein kinase Nek7 (Homo sapiens) (UniProt Q8TDX7); conditions: at 0.1 µM
# [9] = molecular target: Serine/threonine-protein kinase Nek7 (Homo sapiens) (UniProt Q8TDX7); conditions: at 1 µM
# [10] = molecular target: T4, Serine/threonine-protein kinase Nek9 (Homo sapiens) (UniProt Q8TD19); conditions: at 0.1 µM;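 note: reported value is the mean percent inhibition of NEK9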
# T4 sequence (whole entry): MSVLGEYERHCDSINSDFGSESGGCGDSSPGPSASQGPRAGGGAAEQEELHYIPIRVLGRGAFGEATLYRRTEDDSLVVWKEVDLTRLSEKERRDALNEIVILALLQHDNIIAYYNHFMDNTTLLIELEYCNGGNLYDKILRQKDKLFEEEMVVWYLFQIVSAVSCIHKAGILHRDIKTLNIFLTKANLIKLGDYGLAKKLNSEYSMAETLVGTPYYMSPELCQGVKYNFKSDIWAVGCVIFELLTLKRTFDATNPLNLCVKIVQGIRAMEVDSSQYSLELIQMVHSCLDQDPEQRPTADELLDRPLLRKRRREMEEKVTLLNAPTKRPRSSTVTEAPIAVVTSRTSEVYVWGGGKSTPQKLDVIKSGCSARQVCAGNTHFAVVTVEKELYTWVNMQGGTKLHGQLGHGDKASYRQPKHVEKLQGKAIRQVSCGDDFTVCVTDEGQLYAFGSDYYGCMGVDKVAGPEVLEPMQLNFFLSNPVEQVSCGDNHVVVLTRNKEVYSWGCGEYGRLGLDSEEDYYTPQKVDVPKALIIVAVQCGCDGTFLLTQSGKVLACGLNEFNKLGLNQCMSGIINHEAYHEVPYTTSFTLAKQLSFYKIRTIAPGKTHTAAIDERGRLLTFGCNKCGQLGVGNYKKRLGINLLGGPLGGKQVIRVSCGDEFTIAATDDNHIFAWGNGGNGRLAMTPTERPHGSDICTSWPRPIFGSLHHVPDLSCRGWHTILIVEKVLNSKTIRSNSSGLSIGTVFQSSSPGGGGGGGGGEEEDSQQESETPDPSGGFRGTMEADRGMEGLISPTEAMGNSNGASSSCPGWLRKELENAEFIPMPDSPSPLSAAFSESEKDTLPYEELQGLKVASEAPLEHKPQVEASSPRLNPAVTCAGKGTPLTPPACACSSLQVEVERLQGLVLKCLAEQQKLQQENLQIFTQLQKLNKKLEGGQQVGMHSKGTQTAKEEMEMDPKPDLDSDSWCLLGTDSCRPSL
# Sequence of Serine/threonine-protein kinase Nek7 (Homo sapiens) (Q8TDX7 whole entry, looked up): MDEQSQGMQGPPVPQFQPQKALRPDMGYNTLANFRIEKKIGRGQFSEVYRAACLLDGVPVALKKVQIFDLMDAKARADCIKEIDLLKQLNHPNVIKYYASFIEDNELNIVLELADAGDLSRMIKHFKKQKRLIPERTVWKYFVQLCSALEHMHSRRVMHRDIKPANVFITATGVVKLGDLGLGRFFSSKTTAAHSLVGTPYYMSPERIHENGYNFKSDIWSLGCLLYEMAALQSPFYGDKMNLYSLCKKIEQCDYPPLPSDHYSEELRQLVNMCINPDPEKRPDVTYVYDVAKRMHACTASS
# Sequence of Serine/threonine-protein kinase Nek6 (Homo sapiens) (Q9HC98 whole entry): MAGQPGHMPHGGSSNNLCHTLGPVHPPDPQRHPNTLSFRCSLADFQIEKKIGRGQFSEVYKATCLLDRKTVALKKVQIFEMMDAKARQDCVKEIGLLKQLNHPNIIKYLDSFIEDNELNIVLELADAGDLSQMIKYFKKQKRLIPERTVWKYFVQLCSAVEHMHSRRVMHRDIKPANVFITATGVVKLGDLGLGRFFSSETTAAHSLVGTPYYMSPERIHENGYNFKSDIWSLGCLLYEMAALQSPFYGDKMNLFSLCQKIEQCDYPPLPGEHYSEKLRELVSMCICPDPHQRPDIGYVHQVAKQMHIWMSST
smiles,measurement,setting,value
Nc1nccc(C#Cc2cncnc2Nc2ccc(OCc3cccc(F)c3)c(Cl)c2)n1,inhibition,[1],6.36%
same,inhibition,[2],2.09%
same,inhibition,[3],3.18%
same,inhibition,[4],4.14%
same,inhibition,[5],5.98%
same,inhibition,[6],1.4%
same,inhibition,[7],-0.89%
same,inhibition,[8],3.1%
same,inhibition,[9],3.35%
same,inhibition,[10],8.89%
